Screen size: about 190,000 compounds; about 1,300 (0.68%) were called active. The sample holds actives, similar compounds and a random draw of the others, so the mix is not that of the screen. Cut-off read from the data, not from the text of the source: active = inhibition above about 50%; inactive = the rest.
Biological target: Mannose-6-phosphate isomerase (Homo sapiens) (UniProt P34949)
Experiment: human PMI inhibitors, high substrate, primary screen, biochemical, fluorescence intensity, high mannose 6-phosphate (AID 1220)
Conditions: recombinant PMI enzyme, coupled fluorescence intensity; at 20 µM; active compounds read high

Mannose-6-phosphate isomerase (Homo sapiens), sequence (P34949 whole entry, looked up): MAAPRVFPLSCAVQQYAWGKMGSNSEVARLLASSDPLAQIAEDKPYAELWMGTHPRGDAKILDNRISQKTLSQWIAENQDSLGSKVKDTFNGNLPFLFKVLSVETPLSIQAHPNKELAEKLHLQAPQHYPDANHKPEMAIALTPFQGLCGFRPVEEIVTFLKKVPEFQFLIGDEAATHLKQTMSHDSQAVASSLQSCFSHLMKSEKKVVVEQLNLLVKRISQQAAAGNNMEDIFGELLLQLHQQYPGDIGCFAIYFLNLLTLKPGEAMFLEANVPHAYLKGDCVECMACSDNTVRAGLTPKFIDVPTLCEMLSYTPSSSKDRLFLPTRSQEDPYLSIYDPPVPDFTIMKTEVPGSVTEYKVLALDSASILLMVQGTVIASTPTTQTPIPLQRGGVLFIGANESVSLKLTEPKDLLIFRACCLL

Row | SMILES | inhibition
1 | CN1CCN(CC(=O)Nc2cc(N3CCOCC3)ccc2[N+](=O)[O-])CC1 | 62.6% (active)
2 | CCOc1ccc(C(C)=O)cc1CSc1nnc(-c2cccs2)n1CC1CCCO1 (stereo not drawn) | 10.7% (inactive)
3 | Cc1ccc(NC2=C/C(=N\S(=O)(=O)c3cccs3)c3ccccc3C2=O)c(C)c1 | 50.1% (active)
4 | COc1cc(/C=N/NC(=O)c2cc(C)n(-c3ccc(F)cc3)c2C)cc(OC)c1O | 51.9% (active)
5 | COc1ccc2o/c(=N/NC(=S)Nc3ccccc3)c(C(N)=O)cc2c1 | 7.1% (inactive)
6 | O=C(Nc1ccc2c(c1)OCO2)c1ccc(S(=O)(=O)NCC2CCCO2)cc1 (stereo not drawn) | -2.4% (inactive)
7 | O=C(CCCN1C(=O)c2ccccc2C1=O)Nc1c2c(nc3c1CCC3)CCC2 | -20.1% (inactive)
8 | CCCc1cc(=O)oc2cc(C)cc(O)c12 | 2.5% (inactive)
9 | O=C(NCC(c1cccnc1)N1CCN(c2ccccc2)CC1)C1CCCCC1 (stereo not drawn) | 8.8% (inactive)
10 | CCN1C=CC2=C(C#N)C(N)C(C#N)(C#N)C(c3ccccc3C(F)(F)F)C2C1 (stereo not drawn) | 5.1% (inactive)
11 | Cc1ccc(NC(=O)c2cc(C)n(-c3ccccc3)c2C)cc1 | 9.3% (inactive)
12 | CCOC(=O)C1=C(C)NC(C)=C(C(=O)OCC)C1C(=O)OCC(=O)c1ccc2c(c1)OCCO2 | 14.5% (inactive)
13 | O=C(COc1cccc2cccnc12)NCC(F)(F)F | 56.1% (active)
14 | CCN(Cc1ccccc1)C(=O)CSc1nc(C)cc(C)c1C#N | 5.3% (inactive)
15 | Cc1cccc(NCc2ccccc2O)c1C | 25.8% (inactive)
16 | CCOc1ccccc1N1CSC2=C(C#N)C(c3c(OC)ccc4ccccc34)CC(=O)N2C1 (stereo not drawn) | 67.1% (active)
17 | Cc1ccc(NC2=C/C(=N/S(=O)(=O)c3cccs3)c3ccccc3C2=O)cc1C | 31.2% (inactive)
18 | Nn1c(SCc2ccccn2)nncc1=O | -1.6% (inactive)
19 | CC(C)(C=O)C1=CC(=O)c2ccccc2C1=O | 12.2% (inactive)
20 | O=c1c(-c2ccccc2)nc(-c2ccccc2)cn1O | 3.4% (inactive)
21 | N#C/C(=C/c1ccc(-c2ccccc2[N+](=O)[O-])o1)C(N)=O | 51.9% (active)
22 | COc1ccc(-c2cn(-c3cccc(C)c3)c(=O)[nH]2)cc1OC | -94.8% (inactive)
23 | Cc1ccc(OCC(=O)N/N=C\c2cn(C)c3ccccc23)c([N+](=O)[O-])c1 | 14% (inactive)
24 | COc1ccc2c(c1)O[C@H](c1ccc3c(c1)OCO3)[C@@H](O)C2=O | -2.7% (inactive)
25 | S=C(Nc1ccc(N2CCOCC2)cc1)Nc1ccc2snnc2c1 | 41% (inactive)

Row | SMILES | inhibition
26 | COCc1cc([C@@H]2C[C@H]3CN(c4ccccc4)C(=O)[C@]34CCCN24)ccc1OC | 13.6% (inactive)
27 | COc1ccc(/C=N/Nc2nc(N3CCCC3)nc(N3CCCC3)n2)c(OC)c1OC | 4% (inactive)
28 | COc1ccc(C(CNC(=O)Cc2ccccc2F)N2CCCCC2)cc1 (stereo not drawn) | -1.6% (inactive)
29 | Cc1ccccc1OCCOc1ccccc1C=C(C#N)C#N | 16.3% (inactive)
30 | Cc1cccc(N2CCN(C(=O)c3ccc(CNc4c(N5CCC(C)CC5)c(=O)c4=O)cc3)CC2C)c1 (stereo not drawn) | 4.9% (inactive)
31 | Nc1ccc(OCC(O)C[n+]2ccc(CCS(=O)(=O)[O-])cc2)cc1 (stereo not drawn) | 53.8% (active)
32 | Cc1ccc(CN(Cc2ccco2)C(=S)Nc2ccccc2C)cc1 | 8.6% (inactive)
33 | O=C(O)CCC(=O)Nc1ccc(C(=O)OCC(=O)c2ccc(Cl)cc2Cl)cc1 | 6.3% (inactive)
34 | Cc1c(C(=O)Nc2ccccc2)sc2nc[nH]c(=O)c12 | 8.6% (inactive)
35 | Cc1ccc(OCc2n[nH]c(=S)n2N)cc1C | 9.3% (inactive)
36 | c1ccc(CCn2nnnc2C(c2cccnc2)N2CCN(c3nc4ccccc4s3)CC2)cc1 (stereo not drawn) | 15.2% (inactive)
37 | CCOc1cc(NC(=S)NCCCN2CCOCC2)c(OCC)cc1NC(=O)c1cccs1 | 56.1% (active)
38 | CCN(C(=O)COc1ccccc1[N+](=O)[O-])C1CCS(=O)(=O)C1 (stereo not drawn) | -4% (inactive)
39 | Cc1cc(-n2c(C)cc(C(=O)COc3ccccc3[N+](=O)[O-])c2C)no1 | 9.1% (inactive)
40 | O=C(c1ccc(C(=O)N2CCOCC2)s1)N1CCOCC1 | -3.8% (inactive)
41 | Cc1ccc(S(=O)(=O)N2CCN(c3ccc([N+](=O)[O-])c4cccnc34)CC2)cc1 | 20.2% (inactive)
42 | CCOc1cc(NC(=S)Nc2ccc(Cl)cc2)c(OCC)cc1NC(C)=O | 55.9% (active)
43 | Cc1cccc(NC(=S)NCCc2ccccc2)n1 | 6.5% (inactive)
44 | C=CCn1c(Cc2ccc(OC)cc2)nnc1SCC(=O)NCCc1ccccc1 | -0.7% (inactive)
45 | Oc1ccc2ccccc2c1CNn1cnnc1 | 3.1% (inactive)
46 | COc1cccc(NC(=O)CNC(=O)c2ccc(C)cc2)c1 | 0.9% (inactive)
47 | COc1ccc(-n2ccnc2SCC(=O)NCc2ccco2)c(OC)c1 | 5.5% (inactive)
48 | CNCc1ccccc1Sc1cc(O)ccc1O | 41.3% (inactive)
49 | Cc1c2c(nc3c(C(=O)NC4CC4)cnn13)CCCC2 | -0.9% (inactive)
50 | CCCc1c(O)nc(SCC(=O)NCCc2ccc(OC)c(OC)c2)[nH]c1=O | 6.4% (inactive)

Row | SMILES | inhibition
51 | CCOC(=O)n1c(=O)n(Cc2ccc(Cl)c(Cl)c2)c2ccccc21 | 12.4% (inactive)
52 | CCC(=O)Nc1ccc(S(=O)(=O)NCc2ccco2)cc1 | -9.3% (inactive)
53 | COc1ccc(-c2ccc(/C=N/N3C(=O)C4C5C=CC(C6CC56)C4C3=O)o2)c([N+](=O)[O-])c1 (stereo not drawn) | 42.2% (inactive)
54 | Cc1ccc(OCC(=O)N/N=C\c2c(C)[nH]n(-c3ccccc3)c2=O)c([N+](=O)[O-])c1 | -3.5% (inactive)
55 | COc1cc(C2=NOC(C(=O)N3CCCCCC3)C2)cc(OC)c1OC (stereo not drawn) | -5.6% (inactive)
56 | Cn1c(=O)cc(-c2ccccc2)c2ccccc21 | 0.3% (inactive)
57 | N#C/C(=C/c1ccc(N2CCOCC2)o1)c1ccc(Br)cc1 | 50.4% (active)
58 | CCCc1[nH]n(-c2nc3ccccc3s2)c(=O)c1C=NCC(C)C | 0.7% (inactive)
59 | Cc1cc(NN)nc(NS(=O)(=O)c2ccccc2)n1 | 5% (inactive)
60 | COc1ccc(-n2c(N)c(C#N)c3ccc([N+](=O)[O-])cc3c2=O)cc1 | 52.3% (active)
61 | Cc1ccc(O)c(N=Cc2sc3ccccc3c2Cl)c1 | 19.3% (inactive)
62 | COc1ccc(N)cc1-n1cnnn1 | -5.6% (inactive)
63 | CC(C)N1CC=C2C(C#N)=C(N)C(C#N)(C#N)[C@H](c3ccoc3)[C@H]2C1 | 58.4% (active)
64 | COc1ccc(OC)c(-c2nnc(NC(=O)C(C)Sc3nncn3C)s2)c1 (stereo not drawn) | 91.6% (active)
65 | Cc1ccc(NC(=O)CN2C(=O)NC(C)(CCc3ccccc3)C2=O)cc1 (stereo not drawn) | 26.7% (inactive)
66 | COc1cc(=O)n(C)c2cc(N(C)C)ccc12 | 6.9% (inactive)
67 | CSCCC(NS(=O)(=O)/C=C/c1ccccc1)C(=O)O (stereo not drawn) | -6.2% (inactive)
68 | O=C(NC(Cc1c[nH]c2ccccc12)C(=O)NCCCN1CCOCC1)c1cccs1 (stereo not drawn) | 11.4% (inactive)
69 | Cc1c(Cl)cccc1NC(=O)Cn1cc(C(F)(F)F)cc(Cl)c1=O | -5.8% (inactive)
70 | COCCCNC(=O)c1c(N)n(-c2ccc(S(N)(=O)=O)cc2)c2nc3ccccc3nc12 | 38.7% (inactive)
71 | Cc1ccc(C)c(S(=O)(=O)N/N=C2/CCCc3ccccc32)c1 | -29.2% (inactive)
72 | O=C(Nc1nc2ccccc2n1CCN1CCCCC1)c1ccc(Cl)cc1 | -11.3% (inactive)
73 | O=C(Cc1ccc(Cl)c(Cl)c1)Nc1cccc2ncccc12 | 8.6% (inactive)
74 | Cc1ccc(NC(=O)c2ccc(F)c(S(=O)(=O)N3CCOCC3)c2)cc1F | 0.5% (inactive)
75 | O=C(/C=C/c1ccccc1Cl)NCc1ccccc1 | 7.8% (inactive)

Row | SMILES | inhibition
76 | CCCN1C(=O)/C(=C/C=C2\N(CC)c3ccccc3C2(C)C)SC1=S | 10.7% (inactive)
77 | CCC(C)(C(=O)NC1CCCCC1)N(C(=O)C1CCC(=O)N1)c1ccc(C)cc1 (stereo not drawn) | -0.7% (inactive)
78 | COc1ccc(NC(=O)C(c2cc3c(cc2[N+](=O)[O-])OCO3)N2CCN(C=O)CC2)cc1 (stereo not drawn) | 65.9% (active)
79 | CC(=O)c1cnc(Nc2ccc(C)cc2)s1 | 1.9% (inactive)
80 | CN1CCC(=NOc2ccc([N+](=O)[O-])cc2)CC1 | -6.9% (inactive)
81 | COc1ccc(C2C3=C(Nc4ncnn42)c2ccccc2CCC3)cc1 (stereo not drawn) | 3.7% (inactive)
82 | COc1ccc(-c2csc(/C(C#N)=C\c3ccc(OC)c([N+](=O)[O-])c3)n2)cc1 | 3.4% (inactive)
83 | CCCc1cc(C(=O)Cc2ccc(C(=O)OCC)o2)c(O)cc1O | -51.6% (inactive)
84 | N#CC(C#N)=C1C=C2C=C(N3CCCCCC3)CCC2CC1 (stereo not drawn) | 50.6% (active)
85 | N#C/C(=C\c1ccc(N2CCOCC2)cc1)c1ccccc1 | 2.5% (inactive)
86 | O=c1oc(-c2ccccc2NS(=O)(=O)c2ccccc2)nc2ccccc12 | -2.5% (inactive)
87 | CSc1nc(-c2ccccc2)c(-c2ccccc2)[nH]1 | -9.1% (inactive)
88 | N#Cc1c2c(c(NCc3ccco3)n3c1nc1ccccc13)CCC2 | 50.2% (active)
89 | O=C(NCc1ccccc1)C1=C[C@H](c2ccc(Br)cc2)C[C@H](OCc2ccc(CO)cc2)O1 | 37.7% (inactive)
90 | CC1(C(=O)NC2CCCCCCC2)CCC(=O)N1CCN1CCOCC1 (stereo not drawn) | -8.6% (inactive)
91 | Cc1cc(=O)n(CCCO)c(O)c1C#N | 37.6% (inactive)
92 | CC(C)CSc1n[nH]c(=S)s1 | -41% (inactive)
93 | COC(=O)c1ccc(NC(=O)Nc2ccccc2F)cc1 | 11% (inactive)
94 | CC(=O)Nc1ccc(-c2nc(C)c(C(C)=O)n2O)cc1 | 22.6% (inactive)
95 | C/C(CC(=O)Nc1cccc(Cl)c1Cl)=N\NC(=O)c1ccccc1C | 2.3% (inactive)
96 | Cn1c(=O)c2c(-c3ccc(C(C)(C)C)cc3)n(N3CCOCC3)cc2n(C)c1=O | -3.7% (inactive)
97 | CC1C2CC(C(S(=O)(=O)N3CCOCC3)C2=O)C1(C)C (stereo not drawn) | 8.3% (inactive)
98 | COc1ccc(NC(=O)Nc2ccc(N3CCOCC3)c3nonc23)c(OC)c1 | 55.8% (active)
